Experimental findings from PubChem BioAssay (NCI) are described below.

Structures are written as SMILES. The panel holds about 83,000 compounds, 20% with a hit somewhere; the sample as a whole holds those more often.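 Testing used 96-well plates and a 48-hour single-concentration exposure. Example: -40 means 40% of the starting cells died.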 Unmarked numbers belong to inactive results. Calls of active or inactive are those of the source. How the source made its calls: active means growth percent below 10; inactive means the rest.

Common to all, as to experiment: NCI-60 one-dose screen, 48 h (100 = growth as untreated, 0 = no growth, -100 = all killed)
Conditions in all cases: 10 µM unless noted

Test [1] deals with HCT-15 colon.
Test [2] concerns HT29 colon.
The test system of test [3] is SNB-75 CNS.
The subject of test [4] is SNB-19 CNS.
Test [5] concerns U251 CNS.
Test [6] relates to PC-3 prostate.
Test [7] has as its system SK-MEL-5 melanoma.
Test [8] deals with UACC-62 melanoma.
In test [9] the test system is LOX IMVI melanoma.
For test [10], the system named is SK-MEL-28 melanoma.

Turning to `O=C(c1ccccc1)N(CCCCl)C(=O)N(CCCCl)C(=O)c1ccccc1`, the growth in test [1] is 94.6%; in test [2] it was 82.1%; in [3], 104%; in test [4] it was 97.4%; in test [5], 88.5%; in test [6], 72.1%. In addition, the growth in [7] was 89.6%; in test [8] it was 65.2%; in test [9] it was 90%; in test [10] it was 133%.

For the molecule `COc1ccc(/C=C2\CCCC3=C2N=C2SC(C)=NN2C3c2ccc(OC)c(OC)c2)cc1OC` (stereo not given), the growth was 28.3% in test [1]; 4.84% (active) in test [2]; 27.7% in test [3]; 45% in [4]; 15.5% in test [5]; 40% in test [6]. In addition, the growth in test [7] is 24.2%; in [8] it was 34.6%; in test [9], 1.41% (active); in test [10] it was 58.9%.

Take `CCc1ccc(Nc2ncnc3c2cnn3-c2cccc(Br)c2)cc1`: the growth in test [1] was 101%; in test [2] it was 108%; in test [3], 78.4%; in test [4] it was 95.3%; in test [5], 94.3%; in test [6], 94.9%. Also, the growth in test [7] was 96.6%; in [8] it was 91.7%; in test [9], 96.3%; in test [10], 107%.

In the case of `O=C(Nc1cnc(C(F)(F)F)cn1)c1cc(Cl)ccc1O`, the growth in test [1] is 10.9%; in test [2] it was 22.6%; in test [3], -20.4% (active); in test [4] it was 24.3%; in test [5], 6.83% (active); in test [6] it was 5.49% (active). In addition, the growth in test [7] is -80.7% (active); in test [8], -5.58% (active); in [9], 6.55% (active); in [10] it was 3.09% (active).

Regarding `CCOC(=O)NNc1cccc(Cl)c1`, the growth in [1] is 107%; in test [2], 109%; in test [3], 77.2%; in test [4], 98%; in [5], 100%; in test [6], 89.7%. In addition, the growth in test [7] is 101%; in [8], 83.8%; in test [9], 92.8%; in test [10], 109%.

As for `C#CC[C@@H]1C[C@]2(C)[C@H]3CC[C@@H]4[C@H]5C(C(=C)C)CC[C@]5(C(=O)NCCCCN)CC[C@@]4(C)[C@]3(C)CC[C@H]2C(C)(C)[C@H]1OC(C)=O` (stereo not given in full), the growth was -66.1% (active) in test [1]; -61.3% (active) in test [2]; -97.3% (active) in test [3]; -56.7% (active) in test [4]; -86.6% (active) in test [5]; 6.29% (active) in [6]. The growth in [7] was 89.9%; in test [8], -36.1% (active); in test [9], -83.4% (active); in [10], 67.9%.

On to `CC1=C(C(=O)Nc2ccc(F)cc2)C(c2ccc(Cl)cc2)C2=C(CC(C)(C)CC2=O)N1` (stereo not given), for which the growth was 84.6% in test [1]; 98% in test [2]; 66% in test [3]; 86% in test [4]; 81.6% in test [5]; 61.7% in test [6]. The growth in [7] was 75.9%; in [8], 77.4%; in test [9] it was 87.8%; in test [10] it was 82.6%.

On to `O=C(N=Nc1c(Cl)c(O)c2ccccc2c1O)C(=O)Nc1cccc(C(F)(F)F)c1`, for which the growth in [1] was 68.9%; in test [2], 73.6%; in test [3] it was 31.3%; in test [4], 92.6%; in [5], 74.6%; in test [6] it was 58.2%. Also, the growth in test [7] is 72.4%; in test [8] it was 83.2%; in [9], 14.7%; in test [10], 101%.

In the case of `CCOC(=O)Nc1ccc2nc(-c3cscn3)[nH]c2c1`, the growth in test [1] was 37.8%; in [2], 14.8%; in test [3], 33.1%; in test [4], 63.2%; in [5], 35%; in test [6] it was 82.2%. In addition, the growth in test [7] is 31.9%; in test [8] it was 45.4%; in test [9], 46.6%; in test [10], 53.4%.

For the molecule `CNC(=O)c1ccccc1Sc1ccc2c(/C=C/c3ccccn3)n[nH]c2c1`, the growth in test [1] was 33.9%; in [2] it was 25.2%; in test [3], 26.3%; in [4], 50.2%; in test [5], 40.1%; in test [6], 28.1%. Further, the growth was 11.2% in [7], 13% in [8], 8.31% (active) in test [9] and 40.7% in test [10].

Consider `Brc1cccc(-n2ncc3c(Nc4ccc(-c5nnc(-c6ccccc6)o5)cc4)ncnc32)c1`, for which the growth in [1] is 101%; in test [2] it was 106%; in test [3] it was 92.3%; in [4], 102%; in test [5], 103%; in [6] it was 95.1%. Moreover, the growth in test [7] was 98.7%; in [8], 93.3%; in test [9], 93.3%; in test [10], 112%.

With `O=C1/C(=C\c2cccn2Cc2ccc(F)cc2)c2ccccc2N1c1c(Cl)cccc1Cl`, the growth in test [1] was 56.2%; in test [2] it was 81.5%; in test [3], 68.4%; in [4], 81.3%; in [5] it was 75.7%; in test [6], 52%. In addition, the growth is 57.7% in test [7], 62% in [8], 91.1% in test [9] and 87.4% in test [10].
